Results as given in PubChem BioAssay (EPA / NIEHS).
Values joined by “and” are separate entries in the source; they are usually repeats but may differ in a detail not shown here. Equal values may be shown once. Records with an inconclusive call do not appear. Active and inactive are the calls of the source. How the source made its calls, unless noted: active means hit-call score of the fitted dose curve at least 0.9, where 1 is the maximum; inconclusive means response in the unintended direction; inactive means score below 0.9.

Columns and labels:
[1] = VALA_TUBHUV_Antagonist_CellCount: Viability Assessment in the VALA Sciences human Umbilical Vein Endothelial Tubule Formation (TUBHUV) Antagonism Assay (AID 2284310)
Outline: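 HUVEC co-cultured with HDF (1:3) 3 days in 10 ng/ml VEGF, then 3 days with compounds in VEGF medium. Fixed, nuclear stain and CD31 immunofluorescence, imaged; cell counts fitted versus 0.1% DMSO, loss of signal read as lower viability.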

[2] = VALA_TUBIPS_Agonist_TubuleLength: VALA Sciences human iPS-derived Endothelial Tubule Formation (TUBIPS) Agonism Assay (AID 2284311)
Outline: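 Human iPS-derived endothelial cells were exposed to compound for 72 h. Tubule formation was imaged by high-content fluorescence and scored as gain of signal relative to DMSO vehicle (agonist mode).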

[3] = VALA_TUBIPS_Antagonist_TubuleLength: VALA Sciences human iPS-derived Endothelial Tubule Formation (TUBIPS) Antagonist Assay (AID 2284313)
Outline: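 Cells grown 3 days with 10 ng/ml VEGF, then exposed to compounds in VEGF medium for another 3 days. After fixation, nuclear stain and CD31 immunofluorescence imaging gave mean total tubule length against 0.1% DMSO; suramin (100 uM) inhibition control.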

[4] = VALA_MIGHUV2_CellCount: Viability Assessment in the VALA Sciences human Umbilical Vein Endothelial Cell Migration (MIGHUV) Assay, Area of Scratch Wound after Recovery (AID 2284314)
Outline: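 Scratch-wounded HUVEC monolayers received test chemical within 30 min, 6-point concentration response in triplicate, 0.1 % DMSO vehicle. After 24 h wound recovery, fixed cells were Hoechst-stained and nuclei imaged; loss of signal versus DMSO indicates reduced viability.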

[5] = VALA_MIGHUV2_Bcatenin: VALA Sciences human Umbilical Vein Endothelial Cell Migration (MIGHUV) Assay, Nuclear Translocation of beta-Catenin after Recovery (AID 2284315)
Outline: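 HUVEC (4000 cells/well) scratch-wounded, dosed within 30 min over 6 concentrations in triplicate, recovered 24 h. After fixation, Hoechst and anti-beta-catenin immunofluorescence imaged for nuclear CTNB. Gain of signal versus 0.1% DMSO.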

[6] = VALA_MIGHUV2_WoundArea: VALA Sciences human Umbilical Vein Endothelial Cell Migration (MIGHUV) Assay, Area of Scratch Wound after Recovery (AID 2284316)
Outline: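 HUVEC seeded at 9000 cells/well, scratched after 24 h; test chemical added within 30 min, 6-point concentration response in triplicate (0.1% DMSO vehicle). After 24 h wound recovery, cells fixed and Hoechst-stained nuclei in wound area imaged; Cytochalasin D reference control.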

IYD (gene 389434) = assay: CCTE_GLTED_hIYD: CCTE's human Iodotyrosine Deiodinase (xIYD) Inhibition Assay, Great Lakes Toxicology and Ecology Division (GLTED) Lab (AID 2284317);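 further: cell-free human IYD enzyme made in baculovirus insect cells; iodide freed from monoiodotyrosine measured by cerium arsenite color change at 420 nm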
Outline: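 Absorbance change at 420 nm from the iodide-catalysed cerium-arsenic reaction reports free iodide released by human IYD from monoiodotyrosine. Enzyme, substrate and chemical are incubated 3 h; loss of signal is fitted relative to DMSO baseline.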

CD69, CD69 (gene 969) = assay: BSK_LPS_CD69: BioMAP Diversity Plus: LPS Assay for CD69 Biomarker Activity (AID 2284303; active means hit-call score of the fitted dose curve at least 0.9, where 1 is the maximum; inactive means score below 0.9); settings: primary human HUVEC with PBMC
Outline: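 Human umbilical vein endothelial cells co-cultured with PBMC under LPS stimulation, chemical exposure 24 h; cell-surface CD69 measured by ELISA and fitted in the positive direction versus DMSO.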

[7] = IUF_NPC2c_oligodendrocyte_migration_120hr: Leibniz Research Institute for Environmental Medicine (IUF) 120-hour Neural Progenitor Cell Migration Assay for Oligodendrocyte Migration (NPC2c) (AID 2284297; active means hit-call score of the fitted dose curve at least 0.9, where 1 is the maximum; inactive means score below 0.9)
Outline: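 Read-out is the mean distance of O4-positive oligodendrocytes from the sphere core edge at 120 h, normalized to radial glia migration and fitted in the gain direction against DMSO. Spheres of primary human neural progenitors differentiated on laminin under continuous compound exposure.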

[8] = IUF_NPC2a_radial_glia_migration_120hr: Leibniz Research Institute for Environmental Medicine (IUF) 120-hour Neural Progenitor Cell Migration Assay for Radial Glia Migration (NPC2a) (AID 2284298; active means hit-call score of the fitted dose curve at least 0.9, where 1 is the maximum; inactive means score below 0.9)
Outline: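 Readout: distance in um from sphere core edge to migration-area edge, derived from Hoechst nuclei density with a threshold-defined polynomial boundary. Spheres: hNPC, GW 16-19, 0.3 mm, on PDL/laminin; exposure 5 days; DMSO is baseline.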

[9] = IUF_NPC2a_radial_glia_migration_72hr: Leibniz Research Institute for Environmental Medicine (IUF) 72-hour Neural Progenitor Cell Migration Assay for Radial Glia Migration (NPC2a) (AID 2284299; active means hit-call score of the fitted dose curve at least 0.9, where 1 is the maximum; inactive means score below 0.9)
Outline: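 Primary hNPC spheres, fetal brain GW 16-19, on PDL/laminin; DMEM/F12 3:1 + 1% N2. Compound dosed day 0, 7 conc. + SC, half-medium refresh day 3. 72 h brightfield, migration distance core-to-front (um), 4 directions averaged.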

[10] = IUF_NPC2b_neuronal_migration_120hr: Leibniz Research Institute for Environmental Medicine (IUF) 120-hour Neural Progenitor Cell Migration Assay for Neuron Migration (NPC2b) (AID 2284300; active means hit-call score of the fitted dose curve at least 0.9, where 1 is the maximum; inactive means score below 0.9)
Outline: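 Read-out is mean distance from sphere edge to each TUBB3-positive neuron at 120 h, expressed relative to radial glia migration distance and to DMSO baseline. Single 0.3 mm human NPC spheres differentiated on laminin under continuous compound exposure.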

[11] = IUF_NPC3_neuronal_differentiation_120hr: Leibniz Research Institute for Environmental Medicine (IUF) 120-hour Neuronal Differentiation Assay (NPC3) (AID 2284301; active means hit-call score of the fitted dose curve at least 0.9, where 1 is the maximum; inactive means score below 0.9)
Outline: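 Primary human fetal neural progenitor spheres (GW 16-19, 0.3 mm) plated on poly-D-lysine/laminin in N2 medium, exposed from day 0 for 120 h with half-medium refresh at day 3. TUBB3+ cells as percent of Hoechst nuclei in migration area; DMSO baseline.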

[12] = IUF_NPC4_neurite_length_120hr: Leibniz Research Institute for Environmental Medicine (IUF) 120-hour Neuronal Morphology Assay for Neurite Length (NPC4) (AID 2284302; active means hit-call score of the fitted dose curve at least 0.9, where 1 is the maximum; inactive means score below 0.9)
Outline: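 Human fetal cortex (GW 16-19) neural progenitor spheres, 0.3 mm, were plated on poly-D-lysine/laminin in N2 differentiation medium and exposed from day 0 for 120 h, half-feeding at day 3. Mean TUBB3+ neurite length (µm) came from skeletonized images, relative to DMSO.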

[13] = IUF_NPC5_oligodendrocyte_differentiation_120hr: Leibniz Research Institute for Environmental Medicine (IUF) 120-hour Oligodendrocyte Differentiation Assay (NPC5) (AID 2284304);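 further: primary human fetal neural progenitor spheres plated to migrate and differentiate; share of O4-positive cells among Hoechst nuclei found by CNN image analysis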
Outline: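 Oligodendrocyte differentiation was scored after 120 h as the O4-positive share of Hoechst-stained nuclei across the neurosphere migration area, using a trained convolutional neural network on high-content fluorescence images. Human fetal neural progenitor spheres were dosed from day 0, normalised to DMSO.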

[14] = IUF_NPC4_neurite_area_120hr: Leibniz Research Institute for Environmental Medicine (IUF) 120-hour Neuronal Morphology Assay for Neurite Area (NPC4) (AID 2284305)
Outline: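 Human fetal cortex-derived neural progenitor spheres (0.3 mm, GW 16-19) plated on poly-D-lysine/laminin in N2 differentiation medium and exposed from day 0 for 120 h across 7 concentrations plus solvent control. Neurite area is mean pixel area per TUBB3-positive neuron via skeletonization, analysed relative to DMSO.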

[15] = IUF_NPC2-5_cytotoxicity_72hr: Cytotoxicity Assessment at 72 hours in the Leibniz Research Institute for Environmental Medicine (IUF) Neural Progenitor Cell Migration and Differentiation Assay for Cytotoxicity (NPC2-5) (AID 2284306);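 further: LDH release into supernatant measured by resorufin fluorescence marking membrane damage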
Outline: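 Human fetal (GW 16-19) neural progenitor spheres, 0.3 mm, plated on poly-D-lysine/laminin in N2 differentiation medium and exposed from day 0 to 7 concentrations plus solvent control (DMSO ≤0.1%). LDH-dependent resazurin-to-resorufin fluorescence in supernatant at 72 h.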

[16] = IUF_NPC2-5_cytotoxicity_120hr: Cytotoxicity Assessment at 120 hours in the Leibniz Research Institute for Environmental Medicine (IUF) Neural Progenitor Cell Migration and Differentiation Assay (NPC2-5) (AID 2284307)
Outline: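 Sphere plating starts differentiation and exposure together at day 0. Compound solution is half-replaced on day 3. At 120 h, medium supernatant is taken for an LDH membrane-integrity read based on resazurin reduction to resorufin fluorescence.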

[17] = IUF_NPC2-5_cell_number_120hr: Cell Number Assessment at 120 hours in the Leibniz Research Institute for Environmental Medicine (IUF) Neural Progenitor Cell Migration and Differentiation Assay (NPC2-5) (AID 2284308; active means hit-call score of the fitted dose curve at least 0.9, where 1 is the maximum; inactive means score below 0.9;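 further: count of Hoechst-stained nuclei in migration zone around plated human neural progenitor spheres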)
Outline: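 hNPC spheres, one per well, PDL/laminin, N2 medium, 37C, 5% CO2. Dosing day 0 → half-medium change with fresh compound day 3 → fix 120 h. Readout: Hoechst+ nuclei count, migration area; 7 concentrations plus solvent control.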

[18] = IUF_NPC2-5_viability_120hr: Viability Assessment at 120 hours in the Leibniz Research Institute for Environmental Medicine (IUF) Neural Progenitor Cell Migration and Differentiation Assay (NPC2-5) (AID 2284312; active means hit-call score of the fitted dose curve at least 0.9, where 1 is the maximum; inactive means score below 0.9)
Outline: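 Human fetal (GW 16-19) neural progenitor spheres of 0.3 mm were plated on poly-D-lysine/laminin in N2 differentiation medium and exposed from day 0 for 120 h, with half-medium refresh at day 3. Viability was read as alamar blue resazurin-to-resorufin fluorescence against DMSO.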

## CC(C)c1cccc(C(C)C)c1N1C(=O)c2ccc(O)cc2C1=O
[1]
  outcome: inactive
[2]
  outcome: inactive
[3]
  AC50: 10.3 µM (active) and 72.7 µM (active)
[4]
  AC50: 85.8 µM (active)
[5]
  AC50: 17.4 µM (active) and 53.1 µM (active)
[6]
  AC50: 17.8 µM (active) and 74 µM (active)

## CN(C)c1ccc(N=NS(=O)(=O)O)cc1
IYD (gene 389434)
  AC50: 47.9 µM (active)

## CCOc1cccc(-n2cc(C(=O)N3CCN(c4cc(C(=O)O)c5ccccc5c4)CC3)nc2-c2ccc(C)cc2)c1
IYD (gene 389434)
  AC50: 116 µM (active)

## Cn1cnc([N+](=O)[O-])c1Sc1ncnc2nc[nH]c12
CD69, CD69 (gene 969)
  outcome: inactive

## O=C(OC[C@H]1O[C@@H](OC(=O)c2cc(O)c(O)c(OC(=O)c3cc(O)c(O)c(O)c3)c2)[C@H](OC(=O)c2cc(O)c(O)c(OC(=O)c3cc(O)c(O)c(O)c3)c2)[C@@H](OC(=O)c2cc(O)c(O)c(OC(=O)c3cc(O)c(O)c(O)c3)c2)[C@@H]1OC(=O)c1cc(O)c(O)c(OC(=O)c2cc(O)c(O)c(O)c2)c1)c1cc(O)c(O)c(OC(=O)c2cc(O)c(O)c(O)c2)c1
IYD (gene 389434)
  AC50: 13.3 µM (active)

## O=P(OC(CCl)CCl)(OC(CCl)CCl)OC(CCl)CCl
[7]
  outcome: inactive
[8]
  AC50: 5.38 µM (active)
[9]
  outcome: inactive
[10]
  outcome: inactive
[11]
  outcome: inactive
[12]
  outcome: inactive
[13]
  AC50: 4.15 µM (active)
[14]
  outcome: inactive
[15]
  outcome: inactive
[16]
  outcome: inactive
[17]
  outcome: inactive
[18]
  outcome: inactive
[3]
  outcome: inactive
